Assay results as given in PubChem BioAssay (NCI).
The panel holds about 83,000 compounds, 20% with a hit somewhere; the sample as a whole holds those more often.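 Percent growth is the endpoint: 0 to 100 indicates growth inhibition (40 means 60% inhibition), 0 means no net growth, and negative values indicate cell death.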 Activity calls are given as the source filed them. The calls were made as follows: active = growth percent below 10; inactive = the rest.

What follows are compounds tested on HL-60(TB) leukemia (assay: NCI-60 one-dose screen, 48 h (100 = growth as untreated, 0 = no growth, -100 = all killed)). Settings: 10 µM unless noted.
For CC1(C)OC2[C@@H](CNC(=O)NC(=O)NC(=O)CI)O[C@@H](n3cnc4c(NC(=O)Nc5ccccc5)ncnc43)[C@H]2O1 (stereo not given in full), the growth was 77.2% (inactive).
In the case of COc1cc2nc3sc(C(=O)Nc4ccc(C(=O)OC(C)C)cc4)c(C(=O)Nc4ccc(Cl)cc4C)n3c(=O)c2cc1OC, the growth is reported as 90.2% (inactive).
With Cc1ccc2oc(=O)cc(-c3cc(-c4cc5ccccc5oc4=O)nc(N)c3C#N)c2c1 the growth was 93.5% (inactive).
For CC(C)=CCC[C@](C)(O)[C@H]1CC[C@]2(C)[C@@H]1CC[C@@H]1[C@@]3(C)C/C(=C/c4ccco4)C(=O)C(C)(C)[C@@H]3CC[C@]12C, the growth was 119% (inactive).
For COc1ccc(-c2nc(SCCC(C)C)nc(N/N=C\c3cccc(Cl)c3)c2C#N)cc1, the growth was 82% (inactive).
In the case of CN1C(=O)N(C)C2Nn3c(s/c(=C4\C(=O)N(CCc5ccccc5)c5ccccc54)c3=O)=NC21 (stereo not given), the growth is reported as 56.9% (inactive).
For O=C1C=C(OCC=C(C(F)(F)F)C(F)(F)F)c2ccccc2C1=O, the growth was -30% (active).
For C/C=C/C1OC23CCCCC2C(C#N)(C(=N)O3)C1(C#N)C#N (stereo not given), the growth was 106% (inactive).
O=C(Cc1cccc2ccccc12)N/N=C/c1ccc2c(c1)CCC2 was tested, and the growth was 68.3% (inactive).
O=C(CCN1C(=O)/C(=C/c2ccc(Cl)cc2)SC1=S)NCCCN1CCOCC1 was tested, and the growth was 98.9% (inactive).
CC(C)CCSc1nc(N)nc2nc[nH]c12 was tested, and the growth was 76.7% (inactive).
With CCCCCCCCCCCCCCCCCC[S+](C)CC (stereo not given) the growth was 13% (inactive).
With CCc1nnc(CNc2ccc(Cl)cc2)o1 the growth was 92% (inactive).
With CCn1cc2c(cc1=O)-c1nc3ccccc3c3ccnc(c13)C2=O the growth was 93.9% (inactive).
CN(CCCNC(=O)Cc1ccc2ccc3cccc4ccc1c2c34)CCCNc1cc(-c2ccc3ccccc3c2)nc2ccccc12 was tested, and the growth was -60.1% (active).
Cc1ccc(/C=C(\C#N)c2cc3ccccc3n2C)cc1 was tested, and the growth was 4.45% (active).
O=S(c1ccccc1)c1ccc2nnnn2n1 (stereo not given) was tested, and the growth was 42.5% (inactive).
For COc1cc(/C=C2\CN(C(=O)CCN3CCC(=NO)CC3)C/C(=C\c3cc(OC)c(OC)c(OC)c3)C2=O)cc(OC)c1OC, the growth was -27.9% (active).
With COc1ccc(C(O)c2cc3c(N)c(C(=O)Nc4ccc(Br)cc4)sc3nc2C)cc1 (stereo not given) the growth was -41.5% (active).
OCc1ccccn1 was tested, and the growth was 102% (inactive).
With CC(C)C1CCCCC1O (stereo not given) the growth was 193% (inactive).
In the case of COc1ccc(C(=O)c2sc3nc(C)cc(C)c3c2N)cc1OC, the growth is reported as 97.3% (inactive).
In the case of Cl.Fc1c[c-]c(-c2ccccn2)c(F)c1.[Pt].c1ccc([PH+](c2ccccc2)c2ccccc2[PH+](c2ccccc2)c2ccccc2)cc1, the growth is reported as -24.7% (active).
With O=C(Nc1cc(-c2ccccc2)[nH]n1)c1ccc(Cl)cc1 the growth was 42.1% (inactive).
In the case of CCC(C)Nc1ccc(N)cc1 (stereo not given), the growth is reported as -9.29% (active).
In the case of COc1cc2c(cc1OCCCCCN1CCN(c3ncnc4ccccc34)CC1)N=CC1CCCN1C2=O (stereo not given), the growth is reported as -25.8% (active).
For CCN(C)S(=O)(=O)Nc1cccc(Nc2ncnc3cc(NC(=O)CCl)ccc23)c1Cl, the growth was 4.38% (active).
With O=C(COc1cccc(/C=C2\COc3ccccc3C2=O)c1)Nc1nccs1 the growth was -58.4% (active).
In the case of O=C(Nc1nc2cccc(-c3ccc(CN4CCS(=O)(=O)CC4)cc3)n2n1)C1CC1, the growth is reported as 66.4% (inactive).
CCN(CC)CCC(CNc1ccnc2cc(Cl)ccc12)c1ccc(Cl)cc1 (stereo not given) was tested, and the growth was -53.9% (active).
With CCCCCN1C=C/C(=C\C(=O)N2CCCc3ccccc32)c2ccccc21 the growth was 54.8% (inactive).
With Cc1ccc(-c2csc(/N=C3\C(=O)Nc4ccccc43)n2)cc1 the growth was -48% (active).
With CC(C)(C#N)N1CCN(c2ccccc2Cl)CC1 the growth was 103% (inactive).
With O=C(CSc1nc(-c2ccc(Cl)cc2)cn1-c1ccc(Cl)cc1)c1ccc(Br)cc1 the growth was 97.1% (inactive).
With COc1ccc(/C=C/C(=O)c2ccc(NC(=O)CSc3nnc(-c4cc(OC)c(OC)c(OC)c4)o3)cc2)cc1 the growth was -53.4% (active).
With C#CCOc1cccc(-c2ncc3cc(NC(=O)CCl)ccc3n2)c1 the growth was 14.3% (inactive).
COc1ccccc1/C=N/NC1=NC2C(N1)N(C)C(=O)N2C (stereo not given) was tested, and the growth was 107% (inactive).
For CC(=O)Nc1ccc2oc(=O)ccc2c1, the growth was 67.8% (inactive).
With CC1(C)N=C(N)N=C(N)N1c1ccc(S(=O)(=O)Nc2nccs2)cc1 the growth was 101% (inactive).
For COc1cccc(-c2nc3cc(NC(=O)c4ccc(Cl)c(C#N)c4)ccc3o2)c1, the growth was 100% (inactive).
